# Source: ChEMBL document CHEMBL3988442, “University of Dundee, Small-Polar-MMV Screening Library” (2021)
# Among all 48,000 compounds or so, about 13,000 (27%) showed an effect of 50% or more. Some of the results follow.
# Test system: Wolbachia pipientis
# Test: Anti-Wolbachia Cell-Based Screen
# Assay type: functional
# Parameters: scale not given: in the data most compounds retested in dose-response had high values
# Conditions: 5 µM
row,SMILES,Percent Effect
1,CN(C)CCCNC(=O)c1ccccc1NC(=O)c1ccccc1Cl,105.1%
2,CCOCC(=O)N1C[C@@H]2COC[C@H](c3nc(C)no3)[C@@H]2C1,1.076%
3,CCCC(=O)NCCc1nc(N(C)C)ncc1-c1ccncc1,150.4%
4,Cc1nnc(SCCNC(=O)Cn2cnc3ccccc3c2=O)s1,-10.12%
5,Cc1cc2n(n1)CC(CNC1CCN(C(=O)c3ccco3)CC1)CN2 (configuration not stated),7.634%
6,CC(C)=CCN1C[C@H]2CC[C@@H]1CN(C(=O)c1ccc(S(N)(=O)=O)cc1)C2,-17.62%
7,Fc1cccc(N2CCOC3(CCCN(c4nncs4)C3)C2)c1 (configuration not stated),-6.078%
8,NC(=O)CN1CCC(NC2CSCCc3ccccc32)CC1 (configuration not stated),-6.664%
9,COc1cccc(-c2ncc(CN3CC[C@H](CO)[C@@H](O)C3)s2)c1,10.62%
10,O=C(c1ccc2nncn2c1)N1CCSC2(CCCCC2)C1,-6.872%
11,Cn1ccc(C(=O)N(CC(F)(F)F)c2cccc(Cl)c2)cc1=O,-11.93%
12,CCC1=NN2C(=N)/C(=C\c3cccn3-c3ccc(Cl)cc3)C(=O)N=C2S1,96.44%
13,COc1ccc(-c2c(C(C)C)nn3c(=N)c(C#N)n[nH]c23)cc1,89.55%
14,Cc1ccoc1C(=O)N1CCO[C@H]2[C@H](OCC3CCOCC3)CC[C@@H]21,-7.099%
15,Cc1nn(C)c(C)c1C1CCCN1C(=O)c1ccc(NC2CC2)nc1 (configuration not stated),-8.845%
16,CCC(CC)NC(=O)Cn1cc(-c2ccccc2)cn1,106.4%
17,CCNC(=O)NC1CN(Cc2ccccc2N(C)C)C[C@@H]1OC (some centres not stated),0.7877%
18,c1cncc(NCCNC2CCSC2)c1 (configuration not stated),14.04%
19,CCC(CO)N(Cc1cccs1)C(=O)CNS(=O)(=O)c1cccs1 (configuration not stated),5.395%
20,Cc1cncc(C(=O)N2C[C@@H]3CN(S(C)(=O)=O)CCO[C@@H]3C2)c1.O=C(O)C(F)(F)F,122.6%
21,Cc1cc(C(F)(F)F)nc(CNC(=O)CCC2CCCCN2C)n1 (configuration not stated),-1.594%
22,COC(C)C(=O)NS(=O)(=O)c1cccc2cc(C)cnc12 (configuration not stated),-12.97%
23,CC(NC(=O)NCC1(c2ccc(F)cc2)CCCC1)c1nncn1C (configuration not stated),121.9%
24,CC(C)c1nnc(NC(=O)NC2CCOc3ccccc32)s1 (configuration not stated),-12.43%
25,Cc1oc(C)c(C(=O)NS(=O)(=O)c2ccc3c(c2)OCCO3)c1Br,78.36%
26,O=C(NC1CC1)N1CCc2ccc(=O)n(CCN3CCCC3)c2CC1.O=C(O)C(F)(F)F,-8.445%

row,SMILES,Percent Effect
1,CC(C)(CN1CCCC1)CN1CCC(Cn2cc(CCO)nn2)CC1,39.97%
2,Cc1ccc(C(=O)N2CCSCC2)cc1NC(=O)NCC1CCC1,-32.66%
3,COc1cccc(C(=O)N2CCN(C(=O)CCCc3cn[nH]c3)CC2)c1,-9.764%
4,COCCC(=O)N1CCn2c(COCC3CC3)cnc2C1C (configuration not stated),-18.59%
5,Fc1ccc(-c2nc(CNC3CCc4ncnn4C3)co2)cc1 (configuration not stated),119.4%
6,CS(=O)(=O)NCc1cncc2c1CCN(C(=O)c1ccccn1)C2,100.5%
7,CC(=O)N1CCCN(C(=O)Nc2ccccc2N2CCOC2=O)CC1,-24.88%
8,CCC(CO)N(Cc1ccco1)C(=O)c1sccc1NC(C)=O (configuration not stated),21.44%
9,c1ccc2c(N3CCSCC3)cnnc2c1,-7.227%
10,CCC(CC)c1nnc(NC(=O)N2CCCC(NC(C)=O)C2)s1 (configuration not stated),-9.059%
11,Cc1noc(C)c1CN1C[C@H](OCC2CCN(C)CC2)[C@H]2COC[C@H]21.O=C(O)C(F)(F)F.O=C(O)C(F)(F)F,122.2%
12,CC(c1nnc(-c2ccccc2)o1)N1CCC(Nc2ccccc2)CC1 (configuration not stated),109.3%
13,CN(C)CC(=O)N1CCCC1c1ccccn1 (configuration not stated),98.84%
14,COC(=O)N1CCc2ccccc2C1C(=O)NCc1nc(C)no1 (configuration not stated),2.573%
15,COc1ccc(C(=O)N2CC[C@H](CO)[C@H](O)C2)c(C)c1,-8.532%
16,O=C(NCCC(O)c1cccs1)c1ccco1 (configuration not stated),-4.816%
17,N#Cc1cc2c(=O)n(CC(O)Cc3ccccc3)ccc2[nH]c1=O (configuration not stated),-6.856%
18,O=c1n(Cc2ncccn2)nc(C2CCNCC2)n1-c1ccccc1,0.768%
19,CN1CCOC(CNCCc2ccccn2)C1 (configuration not stated),-2.338%
20,CCOC(=O)C1(Cc2ccc(Cl)cc2)CCN(Cc2ncc[nH]2)CC1,-10.72%
21,c1cnnc(NCC2CN(CC3CCOCC3)CCO2)c1 (configuration not stated),103%
22,CC1CS(=O)(=O)CCN1Cc1ccccc1N(C)C (configuration not stated),-2.207%
23,COc1cc(C)c(C2CC(=O)NCc3nc4sccn4c32)cc1C (configuration not stated),-46.51%
24,Cc1[nH]c(=O)[nH]c(=O)c1CN1CCCC(CCc2ccc(F)cc2F)C1 (configuration not stated),2.06%
25,CC(C(=O)Nc1ccc(C#N)cc1)N1CCc2ccccc21 (configuration not stated),-0.338%
26,CC1COc2ccccc2N1C(=O)CCc1cscn1 (configuration not stated),-5.764%

row,SMILES,Percent Effect
1,COc1cccc(C(CO)NC(=O)Cc2ccc(F)c(Br)c2)c1 (configuration not stated),1.843%
2,CC(C(=O)N1CCCC1)n1nc(-c2cccs2)cc(N)c1=O (configuration not stated),96.9%
3,Cc1csc(CNC(=O)N2CCCC(c3nncn3C)C2)n1 (configuration not stated),102.5%
4,Cc1c(C)n(CC(O)CN2CCC(O)CC2)c2c(Cl)cccc12 (configuration not stated),9.661%
5,O=C(O)c1ccccc1C1CCN(C2CCN(c3ccccc3)CC2)C1 (configuration not stated),1.292%
6,COCC1CC2(CCN(C(=O)c3ccc(OC)c(Cl)c3)CC2)CO1 (configuration not stated),1.634%
7,Cc1nc(-c2cccs2)ccc1C(=O)N1CCN(CC(C)O)CC1 (configuration not stated),6.494%
8,Cn1ccnc1CN1CCC(CNS(=O)(=O)c2cccnc2)C1 (configuration not stated),2.394%
9,CNC(=O)CNC(=O)Nc1ccc(F)c(Br)c1,3.521%
10,CCOc1ccccc1C(=O)N1CCCC(c2nccn2CCOC)C1 (configuration not stated),-0.2171%
11,CN(C)CC1(O)CCN(C(=O)Cc2ccc3c(c2)CCC3)C1 (configuration not stated),113.1%
12,c1cc(CN2C[C@@H]3OCCN(CC4CCCO4)[C@@H]3C2)co1 (some centres not stated),-2.91%
13,Cc1cc(C[C@@H]2COC[C@@H]2NC(=O)CCN2Cc3ccccc3C2)on1,-14.09%
14,O=C(NCCNc1ccc(Br)cn1)c1ccc(O)cc1,-11.29%
15,CCc1nc(C)ncc1C(=O)N1CCN(CC)c2ccccc21,-9.426%
16,CCC(=O)N1CCC2(CCN(Cc3cccc(F)c3)CC2)CC1.O=C(O)C(F)(F)F,-2.197%
17,O[C@@H]1C[C@H]2CN(Cc3ccccc3Cl)[C@H](Cc3ccccc3)CN2C1,117.1%
18,O=C(C1CCCC1)N1C[C@@H]2CCN(c3cccnc3)C[C@@H]2C1.O=C(O)C(F)(F)F,-15.19%
19,CN(CCO)Cc1nnc(C2CCN(CC(C)(C)C)CC2)n1C,3.482%
20,Cc1nc(C)c(CNC(=O)NC2CC(C)(C)OC2(C)C)s1 (configuration not stated),-7.711%
21,Cc1ccc(CSc2ncc(Br)c(C(=O)O)n2)cc1,104.9%
22,Cc1c(C(=O)N2CCCC(O)(CN(C)C)CC2)c2cc(O)ccc2n1C (configuration not stated),-7.516%
23,CN1CC(Nc2ccc(Br)cc2C#N)CCC1=O (configuration not stated),-7.586%
24,O=C(O)C(F)(F)F.c1cnc(N2CC3(CCN(C4CCOCC4)CC3)c3ccccc32)nc1,5.791%
25,COc1cc2[nH]c(C(=O)O)cc2c(OC)c1C,98.44%
26,Cc1c(C(=O)N2CC(C)(C)C2(C)C)nnn1-c1cccc2cnccc12,-4.075%

row,SMILES,Percent Effect
1,Cc1cnn(CCC(=O)NC2CCc3nc(C)cn3C2)c1 (configuration not stated),105.9%
2,O=C(c1ccon1)N1CCc2ncnc(NCc3ccccn3)c2CC1,-13.25%
3,CCc1c(C(=O)N2CCN(c3cnccn3)CC2)cnn1C(C)(C)C,78.79%
4,CC(C)CCC(=O)N1CCN(C(=O)c2ccc3nccn3c2)CC1,-6.791%
5,Cn1nc(CN2CCCCC2)c2c1CN(C(=O)Nc1cccc(F)c1)C2,-11.17%
6,Cc1cnc(NC(=O)N2CCCCCC2)s1,-6.378%
7,COCc1nc(Cn2c(C)cc(C(F)(F)F)cc2=O)no1,116.4%
8,CCn1ccnc1CN(C)C(C(=O)O)c1ccc(C(C)(C)C#N)cc1 (configuration not stated),-18.43%
9,CCNC(=O)C1CCN(c2cc(-c3ccccc3)nc3cc(C)nn23)C1 (configuration not stated),-12.78%
10,CN1CCN(Cc2cn3c(n2)CN(Cc2ccccn2)CC3)CC1,100%
11,CCCn1ncc(C(=O)N(CCOC)Cc2c(C)nn(CC)c2C)c1C,-10.36%
12,O=C(NCc1ccccc1CO)C1COc2ccccc21 (configuration not stated),-7.77%
13,CC(C)COC(C)C(=O)N1CCCC1 (configuration not stated),-7.961%
14,CCN(Cc1nc2c(cnn2C)c(=O)[nH]1)c1ccccc1C,-6.85%
15,Cc1nnc(N2CCC(CNC(=O)OC(C)(C)C)CC2)c(C#N)c1C,-3.272%
16,CC(=O)c1cccc(OCCCC(=O)N(C)Cc2cccc(O)c2)c1,-0.5874%
17,CCC(=O)c1cccc(S(=O)(=O)NC(C)C#N)c1 (configuration not stated),-8.003%
18,Cc1nc(C2CCCN(C(=O)CCCOc3cccc(F)c3)C2)no1 (configuration not stated),-2.46%
19,O=C(NC[C@H]1OC[C@@H](NC2CCC(F)(F)CC2)[C@@H]1O)N1CCOCC1,-13.75%
20,Cc1noc(C)c1CN1C[C@@H]2CCCO[C@@H]2[C@H](Nc2ccccn2)C1.O=C(O)C(F)(F)F.O=C(O)C(F)(F)F,91.6%
21,CS(=O)(=O)NCCC(=O)N1CCC(Cc2ccc(CO)cc2)C1 (configuration not stated),5.18%
22,CCn1ccnc1-c1nc2cc(S(=O)(=O)N3CCCC3)ccc2n1C,-1.841%
23,CC(C)CN1CC(c2nc(-c3cccc(F)c3)c[nH]2)CC1=O (configuration not stated),-7.334%
24,CCn1c(C)nnc1CN(C)C1CCN(Cc2ccon2)C1 (configuration not stated),7.959%
